According to PubChem BioAssay AID686979 (National Center for Advancing Translational Sciences (NCATS), 2013):
The campaign covered roughly 420,000 compounds. About 50,000 (12%) were called active. Roughly 26% stayed inconclusive and do not appear here. The call rests on the fitted dose curve; in most records, active means well fitted inhibition curve with a large enough effect; inconclusive means small, poorly fitted or top-dose-only effect; inactive means flat fitted curve, though single readings scatter. What follows is part of a selection rich in actives, with near analogues and random picks from the rest.

test: qHTS for Inhibitors of human tyrosyl-DNA phosphodiesterase 1 (TDP1): qHTS in cells in presence of CPT; settings: chicken DT40 Tdp1-/-;hTDP1 cells + 20 nM CPT, ATP luminescence, 48 h; series mostly up to 46.2 µM; activity change, negative = growth inhibition: at the top concentration; further: nearly all actives have a fitted effect of over 55% in size
Summary of the method: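 Chicken DT40 Tdp1-/- cells stably complemented with human TDP1 were seeded at 400 cells/well in medium containing 20 nM camptothecin, exposed to pin-transferred compounds, and grown at 37 °C for at least 48 hr. Viability was read as ATP luminescence.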
On the % scale 0 is the no-effect control and ±100 the full control effect; potency means the concentration at half of the fitted maximal effect.

| Structure (SMILES) | activity change, negative = growth inhibition | Potency |
| --- | --- | --- |
| O=C(c1cccc([N+](=O)[O-])c1)N1CCN(C(=O)c2ccco2)CC1 | 3.27% (inactive) | – |
| Cc1ccc(N=C2NC(=O)c3cccc([N+](=O)[O-])c32)cc1 | -21.1% (inactive) | – |
| O=C(CC1Oc2ccc(Cl)cc2NC1=O)NCc1ccccc1 (configuration not stated) | -14.1% (inactive) | – |
| CN(C)c1ccc(-c2nc(NCCN3CCOCC3)c3ccccc3n2)cc1 | – | 5.8 µM (active) |
| CCCCCCCCCCCCCCCCO | -5.61% (inactive) | – |
| COc1ccc(CCOC(=O)CNC(=O)c2ccc(Cl)cc2Cl)cc1 | 2.02% (inactive) | – |
| O=C(Nc1ccc(NC(=O)c2ccc3c(c2)OCO3)cc1)c1cccc(Cl)c1 | 12% (inactive) | – |
| Cc1nc(N)sc1-c1ccccc1 | -0.668% (inactive) | – |
| O=C(NNC(=S)Nc1ccc(F)cc1)[C@H]1C[C@@H]1c1ccccc1 | -0.703% (inactive) | – |
| CC(=O)Nc1ccc(NS(=O)(=O)c2ccc3c(c2)NC(=O)CC(=O)N3)cc1 | 4.03% (inactive) | – |
| O=C(NCC(O)c1nc2ccccc2[nH]1)c1ccc(Br)cc1 (configuration not stated) | -11.6% (inactive) | – |
| O=C(NCC1CCCO1)c1cc2c([nH]c3ccccc32)c(-c2ccc(F)cc2)n1 (configuration not stated) | – | 2.06 µM (active) |
| CC(OC(=O)/C=C/c1ccccc1)C(=O)NC1CCCCC1C (configuration not stated) | -15.4% (inactive) | – |
| COc1ccccc1C(=O)N/C(=C/c1ccc2c(c1)OCO2)C(=O)Nc1cccc(C(=O)O)c1 | -15.3% (inactive) | – |
| CC1CCc2c(sc3nc4n(c(=O)c23)CCS4)C1 (configuration not stated) | -28.3% (inactive) | – |
| N#Cc1ccc(C(=O)Nc2nc(-c3cccs3)c(C(=O)C(F)(F)F)s2)cc1 | – | 1.64 µM (active) |
| CCC(C)C(N=C1NS(=O)(=O)c2ccccc21)C(=O)N1CCC(C)CC1 (configuration not stated) | -14.9% (inactive) | – |
| COc1ccc(CNC(=O)CSc2n[nH]c(-c3ccc(F)cc3)n2)cc1 | -25.8% (inactive) | – |
| COc1cccc(OCc2nnc3n2N=C(c2ccccc2)C(CC(=O)O)S3)c1 (configuration not stated) | 0.703% (inactive) | – |
| Cc1ccc(S(=O)(=O)N2CCC3(CC2)OCCO3)c(C)c1 | -0.485% (inactive) | – |
| Cn1c(=O)c(-c2ccccc2)nc2cnc(N3CCNCC3)nc21 | -14.6% (inactive) | – |
| CC(=O)c1ccccc1NC(=O)C1CC(=O)N(c2ccc3c(c2)OCCO3)C1 (configuration not stated) | 0.743% (inactive) | – |
| CC(NC(=S)NC1CCCCC1)C(c1ccccc1)N1CCOCC1 (configuration not stated) | – | inactive |
| CN(C)CCCNC(=S)N1CCC(c2nc3ccccc3[nH]2)CC1 | 0.871% (inactive) | – |
| O=C1NN(c2ccccc2)C(=O)/C1=C/c1ccc(-c2cccc(C(=O)O)c2)o1 | -25.8% (inactive) | – |

| Structure (SMILES) | activity change, negative = growth inhibition | Potency |
| --- | --- | --- |
| CC(=C/c1ccccc1)/C=N/NC(=O)c1cc(C)oc1C | -28% (inactive) | – |
| CCOC(=O)CSc1nnc(NC(=O)c2cccc(S(=O)(=O)N3CCCCC3)c2)s1 | -22.7% (inactive) | – |
| COc1cccc(-n2c(N)cc(=O)nc2SCC(=O)Nc2cc(C)on2)c1 | -3.53% (inactive) | – |
| O=C(NCc1ccco1)/C(=C/c1ccco1)NC(=O)c1ccccc1 | -17% (inactive) | – |
| Cc1nc(-c2ccccc2)sc1C(=O)/C=C/c1ccccc1 | – | 23.1 µM (active) |
| O=C(Nc1nc(-c2ccc3c(c2)OCO3)cs1)c1ccncc1 | – | 14.6 µM (active) |
| Cc1ccccc1OS(=O)(=O)c1cccc([N+](=O)[O-])c1 | -23.5% (inactive) | – |
| N/C(=N\OC(=O)CC1CCCCC1)c1ccccc1 | 3.6% (inactive) | – |
| COc1ccc2[nH]c(=O)c(CNc3ccc(C)c(C)c3)cc2c1 | – | 4.11 µM (active) |
| CN(CC(=O)NC(=O)Nc1ccccc1F)Cc1ccccc1 | -15.6% (inactive) | – |
| O=C(CSc1nnc(CNC(=O)c2ccccc2)n1-c1ccc(F)cc1)Nc1ccccc1F | -13.6% (inactive) | – |
| Cc1cc(C(=O)Nc2nnc(C3CC3)s2)c(C)s1 | 1.29% (inactive) | – |
| O=C(CSc1nnc(Nc2ccccc2F)s1)NC1CCCC1 | -19.6% (inactive) | – |
| COc1ccc(C(=O)CSc2nnc(-c3ccco3)o2)cc1 | -1.34% (inactive) | – |
| COc1ccc(N(Cc2cc3cc(OC)ccc3[nH]c2=O)S(C)(=O)=O)cc1 | -13.5% (inactive) | – |
| COCCCNC(=O)/C(C#N)=C/c1c(N2CCCCCC2)nc2ccccn2c1=O | 3.95% (inactive) | – |
| O=C(CCn1ccc([N+](=O)[O-])n1)Nc1nccs1 | 1.03% (inactive) | – |
| O=C1C(=O)N(CCCO)C(c2ccccc2)/C1=C(\O)c1ccc(Br)cc1 (configuration not stated) | -18.7% (inactive) | – |
| N#Cc1cccc(NC(=O)CN2CCCCCC2)c1 | 40.9% (inactive) | – |
| Cc1ccc2nc(-c3ccncc3)cc(C(=O)Nc3ccncc3)c2c1 | – | 13 µM (active) |
| COc1ccc(C)cc1N(C(=O)Cn1nnc(-c2ccc(C)o2)n1)C(C(=O)NC1CCCC1)c1ccncc1 (configuration not stated) | 12.6% (inactive) | – |
| Cc1cc(C)c(C=NNc2nc3c([nH]2)c(=O)n(C)c(=O)n3C)c(C)c1 | -11.7% (inactive) | – |
| CCOc1ccc(N2C(=O)Nc3ccccc3C2(O)C(=O)NCc2ccco2)cc1 (configuration not stated) | -10.1% (inactive) | – |
| Cc1ccccc1NC(=O)Cn1c(=O)n(CCCCC(=O)NCc2ccccc2Cl)c(=O)c2ccccc21 | -29.1% (inactive) | – |
| CCc1ccc(C(=O)NN=C2CCCCCC2)s1 | 3.08% (inactive) | – |

| Structure (SMILES) | activity change, negative = growth inhibition | Potency |
| --- | --- | --- |
| CC1CCN(CCCn2c(SCC(=O)NC3CCCC3)nc3ccccc3c2=O)CC1 | 8.67% (inactive) | – |
| O=C1C(c2[nH]c3ccccc3c2O)=Nc2ccccc21 | -24.8% (inactive) | – |
| CC(=O)Nc1ccc(NC(=O)COc2ncnc3ccccc23)cc1 | -10.5% (inactive) | – |
| N#C/C(=C/c1ccc(Cl)cc1)NC(=O)c1ccccc1 | -13.7% (inactive) | – |
| Cc1c(-c2ccccc2)nc(N)c(C#N)c1-c1cccs1 | 2.19% (inactive) | – |
| O=C(CCN1CCc2ccccc2C(O)(c2ccccc2)C1)c1ccc2c(c1)OCCO2 (configuration not stated) | – | 2.31 µM (active) |
| CCc1ccc(CNC(=O)C2CCN(c3nn4cc(-c5ccc(F)cc5)nc4s3)CC2)cc1 | -23% (inactive) | – |
| CCc1ccc(C2C(C#N)=C(N)N(N(C)C)C3=C2C(=O)CCC3)s1 (configuration not stated) | -18.2% (inactive) | – |
| CC(=O)Nc1cncc(-c2ccccc2CO)n1 | – | inactive |
| C[C@H](NC(=O)C1CC(=O)N(c2ccc3c(c2)OCCO3)C1)C(=O)N1CCC(C(=O)O)CC1 (some centres not stated) | -0.349% (inactive) | – |
| Cc1cccc(C)c1-n1nnnc1C1(C)CCC(=O)N1CCOc1ccccc1 (configuration not stated) | -22.9% (inactive) | – |
| O=S(=O)(c1cccc(-c2nnc3n2CCCCC3)c1)N1CCOCC1 | -17.9% (inactive) | – |
| Cc1ccc2c(c1)N(C(=O)CCC(=O)NCc1ccccc1F)CC(C)O2 (configuration not stated) | -28.3% (inactive) | – |
| Cc1cc(=O)oc2cc(NC(=O)C(C)Oc3ccccc3)ccc12 (configuration not stated) | -3.45% (inactive) | – |
| Cc1ccc(CSCC(=O)N(C)CC(=O)Nc2cccc(F)c2)cc1 | -3.39% (inactive) | – |
| OC(c1ccccc1)c1nc(/C=C/c2ccc(C(F)(F)F)cc2)cs1 (configuration not stated) | -21.7% (inactive) | – |
| O=C(O)c1ccc(-n2nc(-c3ccccc3)c3ccccc3c2=O)cc1 | -17.4% (inactive) | – |
| Oc1ccc(N=Cc2c(O)ccc3ccccc23)cc1 | -23.8% (inactive) | – |
| CCOCc1nnc(NC(=O)CCS(=O)(=O)Cc2ccccc2)s1 | – | 9.2 µM (active) |
| Cc1ccccc1NC(=O)CSc1ccc2nnc(-c3ccccn3)n2n1 | -15.4% (inactive) | – |
| Cc1ccc(C(=O)NCC(=O)NC2CC2)cc1 | -25.1% (inactive) | – |
| O=C(CCc1nc2sc3c(c2c(=O)[nH]1)CCCC3)NCC(=O)Nc1ccccc1Br | 13.3% (inactive) | – |
| COc1ccc2[nH]cc(CCN3C(=O)c4ccc(C(=O)O)cc4C3=O)c2c1 | -5.94% (inactive) | – |
| COCCCN1C(=O)c2ccc(C(=O)OCC(=O)NCc3ccccc3OC)cc2C1=O | 1.23% (inactive) | – |
| Cc1ccccc1C(=O)N1CCC(C(=O)Nc2ccc(S(=O)(=O)N(C)C(C)C)cc2)CC1 | – | 14.6 µM (active) |

| Structure (SMILES) | activity change, negative = growth inhibition | Potency |
| --- | --- | --- |
| CC1CCCCN1CC(=O)NCc1ccc2c(c1)OCO2 (configuration not stated) | -6.16% (inactive) | – |
| COc1ccccc1N(C)S(=O)(=O)c1ccc(C(=O)NC2CCCCCC2)cc1 | – | 23.1 µM (active) |
| CCCn1c(NCc2ccc(N(CC)CC)cc2)nc2ccccc21 | – | 25.9 µM (active) |
| CNC(=S)NNC(=O)c1ccc(N(C)C)cc1 | 4.25% (inactive) | – |
| CCN(CC)S(=O)(=O)c1cccc(-c2n[nH]c(=S)n2/N=C/c2ccc(C(=O)OC)cc2)c1 | -16.5% (inactive) | – |
| CCOC(=O)c1ccc(N2C(=O)CC(Sc3nc(O)c(CC)c(=O)[nH]3)C2=O)cc1 (configuration not stated) | 1.86% (inactive) | – |
| CC(=O)Nc1ccc(S(=O)(=O)N2CCn3cccc3C2C)cc1 (configuration not stated) | -5.77% (inactive) | – |
| Cc1ccc(S(=O)(=O)N(C)C)cc1NC(=O)c1n[nH]c(=O)c2ccccc12 | – | 18.4 µM (active) |
| O=C(CSc1ccc(-c2ccc(-n3cccn3)cc2)nn1)Nc1ccc([N+](=O)[O-])cc1 | 3.07% (inactive) | – |
| CCCCOC(=O)Nc1nnc(CC(=O)NCc2ccccc2)s1 | 2.02% (inactive) | – |
| O=C(O)CSc1ccc(S(=O)(=O)N2CCCC2)cn1 | 5.59% (inactive) | – |
| C=CCOc1nc2c(c(=O)n(C)c(=O)n2C)n1Cc1ccc(Cl)cc1Cl | – | 18.4 µM (active) |
| O=c1c2ccccc2ncn1CCCCOc1ccccc1F | -27.2% (inactive) | – |
| COc1ccc(NC(=O)C2(C)Cc3c(-c4cccc(NC(C)=O)c4)ccnc3O2)cc1 (configuration not stated) | – | 1.64 µM (active) |
| O=C1OC(Cc2ccccc2)C(c2ccccc2)C1=O (configuration not stated) | -6.46% (inactive) | – |
| FC(F)(F)c1nnc2c3ccccc3c(Cl)nn12 | – | 5.17 µM (active) |
| COc1ccc(CNC(=O)c2cc3c(=O)[nH]c4ccccc4c3s2)cc1 | -18.7% (inactive) | – |
| COc1ccc(C(C)NC(=O)C2CCCC2)cc1 (configuration not stated) | 28% (inactive) | – |
| COC(=O)c1ccc(CSc2nncn2C)cc1 | -22% (inactive) | – |
| COc1cc(C=NNC(=O)c2cccnc2)ccc1OC(=O)c1ccccc1F | 7.47% (inactive) | – |
| CSc1ccc(NC(=O)/C=C/C(=O)O)cc1 | 13.8% (inactive) | – |
| CCC(C(=O)Nc1ccc(C(C)C)cc1)c1ccccc1 (configuration not stated) | -1.5% (inactive) | – |
